Results published in PubChem BioAssay (Tox21).
A number with no mark means an inactive call. The source made the active and inactive calls. Calls come from the whole dose curve.

biological target: Acetylcholinesterase (Homo sapiens) (UniProt P22303); assay: Acetylcholinesterase (AChE) small molecule antagonists: enzyme-based qHTS assay with human liver microsomes (AID 1347399); conditions: Potency: qHTS inhibition; outcome: qHTS inhibition; series mostly up to 115 µM; activity change, negative = inhibition: at the top concentration; note: nearly all actives have a fitted effect of over 60% in size
In short: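 Recombinant human AChE (50 mU/mL in the enzyme mix) and human liver microsomes (0.25 mg/mL final) were preincubated with compound and NADPH (0.25 mg/mL final) for 30 min at 37 C. Acetylthiocholine/DTNB was then added; thiocholine was read colorimetrically after 10 min at room temperature.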
% is set by controls: 0 for no effect and ±100 for the full control effect.

Sequence of Acetylcholinesterase (Homo sapiens) (P22303 whole entry, looked up): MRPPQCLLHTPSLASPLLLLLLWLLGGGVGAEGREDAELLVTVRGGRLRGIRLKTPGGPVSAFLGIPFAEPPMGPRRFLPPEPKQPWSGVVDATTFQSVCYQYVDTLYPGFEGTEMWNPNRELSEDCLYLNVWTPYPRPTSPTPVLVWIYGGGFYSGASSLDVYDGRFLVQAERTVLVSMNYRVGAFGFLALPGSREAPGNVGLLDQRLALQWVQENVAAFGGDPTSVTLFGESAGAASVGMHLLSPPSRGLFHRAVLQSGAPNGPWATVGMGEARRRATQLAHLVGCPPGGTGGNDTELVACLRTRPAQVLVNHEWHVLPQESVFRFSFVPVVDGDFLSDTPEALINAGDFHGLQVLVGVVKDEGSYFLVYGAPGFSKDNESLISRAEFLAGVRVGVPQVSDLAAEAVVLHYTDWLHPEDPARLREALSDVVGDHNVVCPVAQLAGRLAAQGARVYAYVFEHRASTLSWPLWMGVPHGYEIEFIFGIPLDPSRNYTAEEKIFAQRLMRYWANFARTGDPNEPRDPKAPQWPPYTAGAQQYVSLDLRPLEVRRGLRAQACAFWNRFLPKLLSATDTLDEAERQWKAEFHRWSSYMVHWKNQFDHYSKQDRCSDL

| SMILES | Potency | activity change, negative = inhibition |
| --- | --- | --- |
| CN(C)C | inactive |  |
| CCCCCCCCCCN | inactive |  |
| Cc1occc(=O)c1O | inactive |  |
| COc1cc(Cl)ccc1Cl |  | 0.341% |
| Cc1cccc2cccnc12 |  | -0.984% |
| C=C(C)C(=O)OCCCCCCCCCCCCCCCCCC |  | 0.563% [at 23.6 µM] |
| CCOc1cccc(-n2cc(C(=O)N3CCN(c4cc(C(=O)O)c5ccccc5c4)CC3)nc2-c2ccc(C)cc2)c1 |  | -0.666% |
| Nc1ccc(S(=O)(=O)Nc2ccc(Cl)nn2)cc1 |  | -2% [at 53 µM] |
| CC(C)c1cccc(C(C)C)c1N |  | -0.611% |
| C/C(=N\O)[C@@H](C)NCC(C)(C)CN[C@H](C)/C(C)=N/O |  | 2.02% [at 53 µM] |
| CCN(CC)c1ccc2c(C)cc(=O)oc2c1 | inactive |  |
| Cc1cn([C@H]2C[C@H](N=[N+]=[N-])[C@@H](CO)O2)c(=O)[nH]c1=O | inactive |  |
| O=C(O)c1ccc(OCCN2CCCCC2)cc1 |  | 0.887% [at 53 µM] |
| COc1cccc(OC)c1O |  | -9.04% |
| Cn1c(N)nc2nc[nH]c2c1=O |  | -0.732% |
| O=C1CCCCCCCCCCCCCCO1 |  | -0.0441% |
